# Screens from PubChem BioAssay.
# MITF inh – blocks human microphthalmia-associated transcription factor; O75030; AlphaScreen MITF homodimerization, bead proximity signal; inhibition, % at 2.6 µM; 0.91% of 650,000 active; AID 1259374; in the data active means inhibition above about 50%;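 further: 0% = vehicle wells with protein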
# TEAD-YAP block – TEAD-YAP interaction inhibition | HEK-TIYL cells, TEAD-Gal4/YAP UAS-luciferase luminescence | inhibition, % at 9.12 µM | 1.4% of 640,000 active | AID 1259422; in the data active means inhibition above about 32%;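 further: 0% = median of test compound wells and 100% = reference inhibitor wells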
# GPR151 activ – activators of human GPR151. 1% of 650,000 active. AID 1508602. Q8TDV0. PathHunter beta-arrestin GPR151 cells, luminescence. activation, % at 11.2 µM; in the data active means activation above about 4.9%;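 further: 0% = median of compound wells and 100% = cells with positive control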
# Target sequence (Q8TDV0 whole entry, looked up): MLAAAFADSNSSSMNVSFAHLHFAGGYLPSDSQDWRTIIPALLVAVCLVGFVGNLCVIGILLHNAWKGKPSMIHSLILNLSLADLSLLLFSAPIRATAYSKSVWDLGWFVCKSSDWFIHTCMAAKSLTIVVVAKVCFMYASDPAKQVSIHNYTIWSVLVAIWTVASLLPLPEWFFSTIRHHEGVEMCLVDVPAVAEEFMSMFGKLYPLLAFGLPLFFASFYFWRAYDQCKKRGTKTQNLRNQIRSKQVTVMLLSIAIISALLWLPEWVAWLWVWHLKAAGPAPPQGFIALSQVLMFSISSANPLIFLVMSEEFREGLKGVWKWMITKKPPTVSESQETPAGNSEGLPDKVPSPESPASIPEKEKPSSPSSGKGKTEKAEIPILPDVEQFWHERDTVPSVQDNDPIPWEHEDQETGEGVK
# FBW7 act – activators of human E3 ligase FBW7 | AlphaScreen FBW7–phospho-cyclin E peptide binding, activator screen | normalized activity (activation), % at 26.1 µM | 0.13% of 650,000 active; in the data active means normalized activity above about 1.9%;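 further: purified mutant Fbw7 with reduced substrate affinity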
# Starred values were filed as active, the others as inactive; . = not tested or not shown. Hits are enriched below; roughly 3.5% of the tested compounds scored in any of these assays.
SMILES,MITF inh,TEAD-YAP block,GPR151 activ,FBW7 act
COCCNC(=O)c1cccc(OC2CCN(C(C)CCn3cccn3)CC2)c1 (centres undefined),-1.6,-2.9,0.9,0.1
O=C(Cn1ccc([N+](=O)[O-])n1)NCc1ccccc1,-4.9,-1.2,2.5,0.3
Cc1nc2cnc(-c3ccc(O)cc3)cn2c1NC(=O)c1ccncc1,-18.5,3.6,1.0,-0.2
O=C(N/N=C/c1ccccc1F)/C(=C/c1ccccc1O)NC(=O)c1ccccc1,3.4,89.1*,-5.6,0.0
N#Cc1c(Nc2ccccc2)sc(C(=O)C23CC4CC(CC(C4)C2)C3)c1N,-3.9,0.7,1.2,-0.1
COc1ccc(-n2nc3ccc(NC(=O)c4ccc(Cl)cc4Cl)cc3n2)cc1,0.4,-13.4,1.3,0.0
Cc1[nH]n2c(=O)cc(C(C)(C)C)nc2c1-c1cccs1,13.0,49.6*,-1.2,-0.4
COc1ccc(NS(=O)(=O)c2c(C)cc(C)cc2C)cc1OC,3.5,45.1*,0.4,-0.1
CCOC(=O)Cn1nnnc1CN(CCCO)Cc1cc2ccc(C)c(C)c2[nH]c1=O,13.7,-3.8,-1.0,0.1
CC(=O)c1ccc(NC(=O)c2ccccn2)cc1,15.6,86.9*,-8.5,0.4
CCOc1ccc(C2C(C(=O)OC3CCCCC3)=C(C)NC3=C2C(=O)CCC3)cc1OC (centres undefined),-7.4,3.8,1.3,0.0
COc1ccc(-c2cnc(NCCCO)nc2)cc1,4.0,-14.3,-1.7,0.1
COc1ccc(CCNC(=O)c2ccc3nc(Nc4ccc(-n5ccnc5)cc4)sc3c2)cc1,11.3,62.2*,1.7,0.2
CCCN1C(=O)/C(=C/c2ccc(OCC)c(OC)c2)NC1=S,14.4,-1.1,2.2,0.0
CCOc1ccc(NC(=O)COC(=O)c2cc(=O)c3ccccc3o2)cc1,2.0,13.7,-0.5,0.0
COc1ccc(C=O)cc1OCc1ccccc1[N+](=O)[O-],-4.7,-47.2,-2.3,-0.3
CCN1/C(=C/c2ccc3ccccc3[n+]2CC)Sc2ccc(OC)cc21,17.5,90.0*,1.2,-0.1
CCNc1nc(OC)nc(Oc2ccc(C(=O)OCC)cc2)n1,10.6,4.5,-1.2,0.7
N#CC(C#N)=NNc1ccc2c(c1)OCO2,-2.4,39.3*,-1.0,0.1
CN1CCN(CC(=O)N/N=C\c2ccsc2)CC1,25.5,0.8,0.7,-0.1
COc1ccc(OC)c(N/C=C/C(=O)c2ccccc2)c1,9.7,94.5*,-8.8,0.0
CCc1ccc(/C=C/c2c([N+](=O)[O-])c(=O)n(C)c(=O)n2C)cc1,3.8,44.3*,0.3,-0.1
O=C(/C=N/O)NCCCNCCCNCc1ccccc1,-40.9,-0.6,-0.7,-0.2
O=C(N1CCC(Cn2cccn2)CC1)C1(c2ccc(Cl)cc2)CCCC1,-5.9,-0.2,-1.0,0.9
C=CCc1ccccc1OCC(O)Cn1c(C)nc2ccccc21 (centres undefined),3.2,39.7*,3.9,-0.1
SMILES,MITF inh,TEAD-YAP block,GPR151 activ,FBW7 act
CC(=O)Oc1cc2c(cc1Cl)C(c1ccccc1Cl)CC1(CC(C)(C)NC(=S)N1)O2 (centres undefined),11.7,2.5,0.4,0.0
O=C1CCCC2=C1C(c1cccs1)Nc1ccc(C(=O)c3ccccc3)cc1N2 (centres undefined),-3.0,54.8*,0.0,0.0
CC1CCN(c2c(NCc3ccc(C(=O)Nc4nccs4)cc3)c(=O)c2=O)CC1,5.9,0.8,-0.8,0.1
CCCNC(=O)C/C(C)=N/NC(=O)c1ccc(OC)c(OC)c1,-11.3,33.6*,-0.5,0.1
Cc1ccsc1C(=O)C1CCCN(Cc2ccc(N3CCNC3=O)cc2)C1 (centres undefined),-18.9,35.5*,-0.1,0.2
COc1ccccc1N/C=C/C(=O)c1ccccc1,4.5,45.5*,-1.3,0.0
Clc1ccc(-n2ncc3c(N4CCN(c5cccc(Cl)c5)CC4)ncnc32)cc1,-2.2,0.5,1.2,0.1
Cc1ccc(-n2ncc3c(=O)n(CC(=O)Nc4ccc([N+](=O)[O-])cc4)cnc32)cc1C,7.8,19.0,-0.2,0.2
N#Cc1ccc(-c2cnc3ccc(NCCCO)nn23)cc1,-16.6,49.5*,0.4,-0.3
Cc1ccc(-n2c(SCC(=O)c3ccc(Cl)cc3)nc3c(sc(=S)n3-c3cc(C)ccc3F)c2=O)cc1,-10.9,-15.3,0.7,0.1
O=C(NCc1cccnc1)/C(=C\c1cccc(Oc2ccccc2)c1)S(=O)(=O)c1ccccc1,10.2,81.6*,-2.6,0.2
COc1ccc(C2Nc3ccc(C(=O)c4ccccc4)cc3NC3=C2C(=O)CCC3)cc1OC (centres undefined),-8.7,58.6*,-1.5,0.0
Cc1cc(O)cc(O)c1/C=N/NC(=O)c1ccc2c(c1)OCCO2,8.7,55.8*,-1.5,0.1
CN(C)c1ccc(C(=O)N/N=C/c2c(F)cccc2Cl)cc1,9.6,-20.8,-0.7,0.0
CCc1ccc(NC(=O)C(=O)NNC(=O)c2cccc(OC)c2)cc1,13.6,9.4,-0.8,-0.1
CCc1nnc(NC(=O)c2ccc(OC)cc2)s1,17.9,40.5*,-6.9,0.0
O=C(CCl)Nc1ccc(Cl)c(C(F)(F)F)c1,-1.1,39.5*,1.7,0.2
COc1cc(OC)cc(C(=O)N2CCN(c3cccc(C)c3C)CC2)c1,12.3,46.8*,-0.9,0.3
CCC(C)NC(=O)CN(c1ccc(OC)cc1OC)S(C)(=O)=O (centres undefined),-13.0,-1.4,1.4,0.0
COc1ccc2c(c1)C1=NN(C(C)=O)C(c3ccc(C)cc3)C1CC2 (centres undefined),3.9,-1.7,-0.4,-0.1
O=C(CNc1ccc(I)cc1)N/N=C/c1ccc(O)cc1O,9.8,55.9*,-0.9,-0.2
CCn1ncc(Cl)c1C(=O)Nc1cc(Cl)ccc1Cl,4.1,-2.5,-1.2,1.9*
C/C(=N\NC(=S)NCc1ccco1)c1ccco1,-0.2,-7.3,-1.3,0.3
Clc1ccc(OCCSc2nnc(-c3ccncc3)o2)cc1,21.5,-2.9,-0.4,1.1
O=S(=O)(c1cccc(Cl)c1)N1CCC(c2nc3ccccc3[nH]2)CC1,-7.6,17.8,-0.4,-0.2
SMILES,MITF inh,TEAD-YAP block,GPR151 activ,FBW7 act
CCOc1ccc(NC(=O)C(=O)NCCCN2CCOCC2)cc1,2.0,0.2,0.4,-0.1
CC(=O)N(C1=C(N(C)C)C(=O)c2ccccc2C1=O)c1cc(C)cc(C)c1,12.7,85.0*,-3.1,-0.2
Cc1ccnc(NC(c2ccc(N(C)C)cc2)c2ccc3cccnc3c2O)c1 (centres undefined),59.8*,-56.3,1.9,-0.2
c1ccc2c(NC3CC3)nc(N3CCCC3)nc2c1,3.4,32.3*,-0.4,0.6
c1csc(C(c2nnnn2C2CCCCC2)N2CCN3CCCC3C2)c1 (centres undefined),18.8,62.5*,-2.0,0.4
O=C1CCCC2=C1C(c1cc(Br)ccc1O)C1C(=O)c3ccccc3C1=N2 (centres undefined),16.4,49.6*,3.1,-0.3
O=C(Nc1nnc(-c2ccc(Cl)cc2)o1)c1cccc(C(F)(F)F)c1,.,.,-0.5,.
